# The supplement of paper PMC8975748
# Where a name gives a salt, the structure may show the parent alone.
# Tested on: Saccharomyces cerevisiae BY4741 SeMeCo community
# Test: z-score of subpopulation abundance vs DMSO median, subpopulation auxotrophic for HL; higher = larger share of this subpopulation than in DMSO controls
# Details: 10 µM; 24 h; SM minimal medium; subpopulation (auxotrophy): HL
# Method: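 Fluorescent four-plasmid SeMeCo (self-establishing metabolically cooperating S. cerevisiae BY4741 community; plasmids pH-mRuby2, pL-mWasabi, pU-eCFP, pM-TagRFP657) was grown 24 h in minimal SM medium with each Selleck FDA-approved drug at 10 µM in 384-well plates. Cells were fixed and imaged by high-content confocal microscopy. For each auxotrophic subpopulation (and the prototroph), a z-score gives the deviation from the DMSO vehicle-control population median.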
row,Structure (SMILES),z-score of subpopulation abundance
1,COc1cc([C@@H]2c3cc4c(cc3[C@@H](O[C@@H]3O[C@@H]5CO[C@@H](C)O[C@H]5[C@H](O)[C@H]3O)[C@H]3COC(=O)[C@H]23)OCO4)cc(OC)c1O [Etoposide],0.84
2,CC(=O)OCC(COC(C)=O)OC(C)=O [Triacetin],-0.02
3,COCC(=O)Nc1cc(Sc2ccccc2)ccc1N=C(NC(=O)OC)NC(=O)OC [Febantel],1.03
4,COc1cc(/C=C/C(=O)N2CCN(CC(=O)N3CCCC3)CC2)cc(OC)c1OC [Cinepazide maleate],-0.2
5,CN1C2CCC1CC(OC(=O)C(O)c1ccccc1)C2 (stereo not given) [Homatropine Bromide],-0.63
6,N[C@@H]1CONC1=O [D-Cycloserine],0.99
7,CN(C)CCOc1ccc(/C(=C(/CCCl)c2ccccc2)c2ccccc2)cc1 [Toremifene Citrate],1.37
8,N[C@@H](C(=O)N[C@@H]1C(=O)N2C(C(=O)O)=C(Cl)CS[C@H]12)c1ccccc1 [Cefaclor],-0.05
9,Nc1nc2[nH]cc(CCc3ccc(C(=O)N[C@@H](CCC(=O)O)C(=O)O)cc3)c2c(=O)[nH]1 [Pemetrexed Disodium Hydrate],5.03
10,O=C1OC(CN2CCOCC2)CN1/N=C/c1ccc([N+](=O)[O-])o1 (stereo not given) [Furaltadone HCl],-0.67
11,CCn1cc(C(=O)O)c(=O)c2cc(F)c(N3CCN(C)CC3)cc21 [Pefloxacin Mesylate],0
12,CC[C@H]1OC(=O)C[C@@H](O)[C@H](C)[C@@H](O[C@@H]2O[C@H](C)[C@@H](O)[C@H](N(C)C)[C@H]2O)[C@@H](CCN2C[C@H](C)C[C@H](C)C2)C[C@@H](C)C(=O)/C=C/C(C)=C/[C@@H]1CO[C@@H]1O[C@H](C)[C@@H](O)[C@@H](OC)[C@H]1OC [Tilmicosin phosphate],-0.13
13,Cn1c(=O)c2[nH]cnc2n(C)c1=O [Aminophylline],0.54
14,CC/C(=C(\c1ccccc1)c1ccc(OCCN(C)C)cc1)c1ccccc1 [Tamoxifen],0.95
15,CC1(C)S[C@@H]2[C@H](NC(=O)[C@H](N)c3ccc(O)cc3)C(=O)N2[C@H]1C(=O)O [Amoxicillin],-0.54
16,Clc1ccc(COC(Cn2ccnc2)c2ccc(Cl)cc2Cl)c(Cl)c1 (stereo not given) [Miconazole Nitrate],9.42
17,CC(C(=O)O)c1cccc(C(=O)c2ccccc2)c1 (stereo not given) [Ketoprofen],1.42
18,CC1=C(C(=O)OCCN(Cc2ccccc2)c2ccccc2)C(c2cccc([N+](=O)[O-])c2)C(P2(=O)OCC(C)(C)CO2)=C(C)N1 (stereo not given) [Efonidipine],0.79
19,COC(=O)Nc1nc2cc(Sc3ccccc3)ccc2[nH]1 [Fenbendazole],0.48
20,COc1ccc(C(Cl)=C(c2ccc(OC)cc2)c2ccc(OC)cc2)cc1 [Chlorotrianisene],0.2

row,Structure (SMILES),z-score of subpopulation abundance
1,C[N+]1(C)[C@@H]2CC[C@H]1C[C@@H](OC(=O)C(O)c1ccccc1)C2 (stereo not given in full) [Homatropine Methylbromide],-0.55
2,CO/N=C1\C[C@]2(C[C@@H]3C[C@@H](C/C=C(\C)C[C@@H](C)/C=C/C=C4\CO[C@@H]5[C@H](O)C(C)=C[C@@H](C(=O)O3)[C@]45O)O2)O[C@H](/C(C)=C/C(C)C)[C@H]1C [Moxidectin],1.14
3,O=c1[nH]cnc2c1ncn2[C@@H]1O[C@H](CO)[C@@H](O)[C@H]1O [Isoprinosine],-0.64
4,COC(=O)C1=C(C)NC(C)=C(C(=O)OCCN2CCN(C(c3ccccc3)c3ccccc3)CC2)C1c1cccc([N+](=O)[O-])c1 (stereo not given) [Manidipine 2HCl],2.26
5,CCC1=C(C)CN(C(=O)NCCc2ccc(S(=O)(=O)NC(=O)N[C@H]3CC[C@H](C)CC3)cc2)C1=O [Glimepiride],0.01
6,Cc1ccc(-c2cc(C(F)(F)F)nn2-c2ccc(S(N)(=O)=O)cc2)cc1 [Celecoxib],-0.61
7,CC1(C)S[C@@H]2[C@H](NC(=O)C(C(=O)O)c3ccccc3)C(=O)N2[C@H]1C(=O)O (stereo not given in full) [Carbenicillin disodium],-0.49
8,Clc1ccc(C(Cn2ccnc2)OCc2ccsc2Cl)c(Cl)c1 (stereo not given) [Tioconazole],6.06
9,COc1cc([C@@H]2c3cc4c(cc3[C@@H](O[C@@H]3O[C@@H]5CO[C@@H](c6cccs6)O[C@H]5[C@H](O)[C@H]3O)[C@H]3COC(=O)[C@H]23)OCO4)cc(OC)c1O [Teniposide],1.18
10,O=C(O[C@H]1CN2CCC1CC2)N1CCc2ccccc2[C@@H]1c1ccccc1 [Solifenacin succinate],0.67
11,CCC(C)n1ncn(-c2ccc(N3CCN(c4ccc(OCC5COC(Cn6cncn6)(c6ccc(Cl)cc6Cl)O5)cc4)CC3)cc2)c1=O (stereo not given) [Itraconazole],17.3
12,CCOc1cc(NC(C)=O)ccc1C(=O)OC [Ethopabate],0.25
13,CN(C)C[C@@H]1CCn2cc(c3ccccc32)C2=C(C(=O)NC2=O)c2cn(c3ccccc23)CCO1,1.61
14,C[C@H]1COc2c(N3CCN(C)CC3)c(F)cc3c(=O)c(C(=O)O)cn1c23 [Levofloxacin],-0.59
15,C[C@@H](O)[C@H]1C(=O)N2C(C(=O)O)=C([C@H]3CCCO3)S[C@H]12 [Faropenem Sodium],0
16,C[C@@H](c1nc(-c2ccc(C#N)cc2)cs1)[C@](O)(Cn1cncn1)c1cc(F)ccc1F [Isavuconazole],9.84
17,O=C(O)c1cc(-c2ccc(F)cc2F)ccc1O [Diflunisal],-0.87
18,CO/N=C(\C(=O)N[C@@H]1C(=O)N2C(C(=O)O)=CCS[C@H]12)c1csc(N)n1 [Ceftizoxime sodium],-0.66
19,CONC(=O)Nc1ccc(-c2sc3c(c2CN(C)C)c(=O)n(-c2ccc(OC)nn2)c(=O)n3Cc2c(F)cccc2F)cc1 [Relugolix],-0.26
20,O=C(O)c1ccccc1O [Salicylic acid],-0.19
